The source of these data is PubChem BioAssay AID488969 (Vanderbilt High Throughput Screening Facility, 2010).

Structures are written as SMILES. Whole data set: some 110,000 compounds, median “z-score” near -0.1, cut for the highest 2% near 2. This is one part of a sample in which the highest values are shown more often than they occur. Active and inactive are the calls of the source.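 The calls were made as follows: active = z-score in the third read window above 3 or below -3; inactive = the rest.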

Sequence of Metabotropic glutamate receptor 8 (Rattus norvegicus) (P70579 whole entry, looked up): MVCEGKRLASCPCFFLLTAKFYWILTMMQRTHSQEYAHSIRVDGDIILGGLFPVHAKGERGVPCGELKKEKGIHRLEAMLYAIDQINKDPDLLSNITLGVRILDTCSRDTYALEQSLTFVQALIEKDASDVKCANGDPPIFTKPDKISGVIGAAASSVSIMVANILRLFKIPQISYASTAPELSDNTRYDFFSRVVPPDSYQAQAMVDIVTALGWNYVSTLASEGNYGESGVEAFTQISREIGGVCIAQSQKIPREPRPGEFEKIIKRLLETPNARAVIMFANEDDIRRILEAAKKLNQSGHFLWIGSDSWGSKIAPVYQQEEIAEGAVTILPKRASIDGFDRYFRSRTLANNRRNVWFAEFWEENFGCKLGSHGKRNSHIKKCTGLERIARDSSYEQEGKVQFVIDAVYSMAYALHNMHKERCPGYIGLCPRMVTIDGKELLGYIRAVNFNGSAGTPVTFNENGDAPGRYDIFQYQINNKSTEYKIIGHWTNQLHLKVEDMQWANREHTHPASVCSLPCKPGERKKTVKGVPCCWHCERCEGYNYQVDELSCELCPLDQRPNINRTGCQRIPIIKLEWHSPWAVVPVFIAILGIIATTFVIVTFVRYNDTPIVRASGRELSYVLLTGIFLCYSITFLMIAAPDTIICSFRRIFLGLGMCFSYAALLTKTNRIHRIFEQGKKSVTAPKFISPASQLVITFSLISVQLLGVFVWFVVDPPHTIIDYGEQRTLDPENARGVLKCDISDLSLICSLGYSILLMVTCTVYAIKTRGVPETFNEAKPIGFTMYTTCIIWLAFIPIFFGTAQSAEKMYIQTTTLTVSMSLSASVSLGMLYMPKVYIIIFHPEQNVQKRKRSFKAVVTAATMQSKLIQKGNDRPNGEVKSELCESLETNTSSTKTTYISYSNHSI

The experiment has as its target Metabotropic glutamate receptor 8 (Rattus norvegicus) (UniProt P70579). In words: rat mGluR8 modulators via GIRK flux, primary screen, cell-based, thallium flux, HTS (AID 488969). To be noted: HEK293 rat mGluR8, GIRK (G protein-gated inwardly rectifying potassium channel) thallium flux, FluoZin2; at 10 µM; stronger effect = higher value; submaximal glutamate (EC20) added with thallium.
`CCCc1cc(=O)[nH]c(SCCOC(=O)c2ccccc2)n1` gave a z-score of -0.349.

Turning to `COC(=O)COc1ccc(S(=O)(=O)Nc2ccc3c(c2)OCO3)cc1`, the z-score is -0.955.

`CCNC(=S)NNC(=O)c1cccn(Cc2ccc(Cl)cc2Cl)c1=O` yielded a z-score of -0.0504.

Take `CCNC(=O)NC(=O)C(C)OC(=O)c1cccnc1SC` (configuration not stated): the z-score is -0.0754.

Molecule `COC(=O)/C(=C/c1cccnc1)NC(=O)c1ccccc1` yielded a z-score of -0.0328.

Regarding `N=C1/C(=C/c2cccn2-c2ccc([N+](=O)[O-])cc2)C(=O)N=C2SC=CN12`, the z-score amounted to -0.214.

For the molecule `Cc1ccc(-c2ccc(/C=C/C(=O)c3ccccc3)o2)cc1`, the z-score was -0.233.

`Cc1sc(NC(=O)c2sc3nc4c(C)cccc4cc3c2N)c(C#N)c1C` came in with a z-score of 2.37.

In the case of `COc1ccccc1NC(=O)c1ccc(S(=O)(=O)N2CCCC2)cc1`, the z-score is 3.99 (active).

As for `CSc1ccccc1NC(=O)Nc1ccccc1`, the z-score was 0.531.

As for `O=C(COC(=O)c1cccc(N2C(=O)c3ccccc3C2=O)c1)Nc1ccccc1`, the z-score was 5.13 (active).

For the molecule `CCN(CC)CCCn1c(=S)[nH]c2cc(Cl)ccc2c1=O`, the z-score was 4.1 (active).

Turning to `CC1Oc2ccccc2N(CC(=O)NCC2CCCO2)C1=O` (configuration not stated), the z-score is -0.413.

Turning to `S=C(Nc1ccccc1)Nc1nc2ccccc2n1CCOc1ccc(Br)cc1`, the z-score came to 1.24.

For the molecule `CCOc1ccc(CCNC(=O)CN2CCN(Cc3ccccc3F)C2=O)cc1OCC`, the z-score was determined as 0.219.

`Cn1c(=O)oc2cc(S(=O)(=O)NC3CCN(Cc4ccccc4)CC3)ccc21` showed a z-score of -0.316.

As for `Cc1ccc(/C=N/c2sc3c(c2C#N)CCCCC3)o1`, the z-score was -0.0448.

`CCCNC1=C(N(C(C)=O)c2cccc(F)c2)C(=O)c2ccccc2C1=O` came in with a z-score of -1.55.

For `Cc1[nH]c(=O)[nH]c(=O)c1/C=C/C(=O)OCC(C)C`, the z-score was 0.104.

In turn, `CCc1ccccc1NC(=S)N1CCC(C(=O)c2ccc(F)cc2)CC1` yielded a z-score of 0.202.

`Cc1nn(CC(=O)Nc2ccc(S(=O)(=O)N(C)C)cc2)c(C)c1[N+](=O)[O-]` registered a z-score of -0.0283.

For the molecule `O=C(c1cccc(C(=O)N2CCN(c3ncccn3)CC2)c1)N1CCN(c2ncccn2)CC1`, the z-score is 0.184.

Take `CC(C)NS(=O)(=O)c1cccc2nsnc12`: the z-score came to -0.236.

In turn, `O=C(NCCCN1CCC(Cc2ccccc2)CC1)C1CC(=O)N(C2CCCCCC2)C1` (configuration not stated) gave a z-score of 1.25.

For `Cc1cccc2c(=O)cc(C)n(Cc3ccccc3)c12`, the z-score is -0.148.

With `COc1cc2c(cc1NC(=O)COc1ccc3ccccc3c1)oc1ccccc12`, the z-score stood at -0.183.

`COc1ccc(OC)c(NC(=O)CSc2ncccn2)c1` had a z-score of -0.134.

`CCCn1nnnc1NCc1ccc(N2CCCC2)cc1` yielded a z-score of -0.208.

Molecule `COc1ccc(OC(=O)c2cc3ccccc3o2)cc1` displayed a z-score of 0.125.

Regarding `C=CCN(CC=C)S(=O)(=O)c1ccc(NC(=S)NC(=O)c2ccco2)cc1`, the z-score is 10.3 (active).

`N=c1sccn1CC(=O)Nc1cccc2ccccc12` yielded a z-score of -0.00239.

In the case of `CC(C)CC(=O)Nc1cccc2c1C(=O)N(c1ccccc1)C2=O`, the z-score is -3.2 (active).

On to `FC(F)Oc1ccccc1NC(=S)NCc1ccco1`, for which the z-score is 0.0626.

With `O=C(O)C1CCCCC1C(=O)NCc1cn2ccccc2n1` (configuration not stated), the z-score was -0.352.

Molecule `CC(C)(C)c1ccc(OCC(=O)N/N=C/c2ccsc2)cc1` displayed a z-score of 0.2.

The molecule `O=C(CSc1nc2ccccc2[nH]1)N/N=C/C=C/c1ccccc1[N+](=O)[O-]` returned a z-score of -0.487.

Regarding `Cc1ccccc1NC(=S)c1nc2ccccc2[nH]1`, the z-score was 10.9 (active).

On to `Cc1ccc(C(=O)N/N=C(/CC(=O)c2cccs2)C(F)(F)F)cc1`, for which the z-score is 7.05 (active).

The molecule `Cc1nc(/N=C(\N)NC(=O)c2ccccc2)nc2ccccc12` registered a z-score of 2.8.

Take `CC(C)[C@H](NC(=O)c1ccccc1)C(=O)OCC(=O)N1CCCc2ccccc21`: the z-score is 0.0154.

`CCCCOC(=O)c1ccc(NC(=O)c2ccccc2OC)cc1` registered a z-score of -0.0471.

For `Cc1ccccc1CSCC(=O)c1c(N)n(C)c(=O)n(C)c1=O`, the z-score was -0.253.

In the case of `CCOC(=O)/C=c1\s/c(=C\c2ccc(C)cc2)c(=O)n1CC(=O)NCc1ccco1`, the z-score turned out to be 0.0354.

Consider `CCC(C)C(=O)Nc1nc(C)c(-c2csc(Nc3ccccc3OC)n2)s1` (configuration not stated), for which the z-score was -0.407.

Take `O=c1c2ccccc2[nH]c(=S)n1CCCN1CCOCC1`: the z-score was 0.0674.

Consider `Cc1ccc(-n2c(-c3ccc(Br)cc3)c[n+]3c2CCc2ccc4cccnc4c2-3)cc1`, for which the z-score is 4.86 (active).

`FC(F)(F)c1cccc(NC(=S)NC2CCCC2)c1` came in with a z-score of 1.26.

In turn, `COc1cc(/C=C2/SC(N)=NC2=O)ccc1Oc1ccc([N+](=O)[O-])cc1[N+](=O)[O-]` came in with a z-score of -0.644.

Turning to `CC1(C)N=C(N)N=C(N)N1c1ccc(F)cc1F`, the z-score was -0.421.

For the molecule `CCS(=O)(=O)c1nc2ccccc2n1CC(=O)N1CCOCC1`, the z-score amounted to 0.0592.

With `Cn1c(-c2ccc(-c3ccccc3)cc2)c[nH]c1=S`, the z-score is 4.21 (active).

With `COc1ccc(N=Cc2cc3c(cc2O)OC(N)=C(C#N)C3c2ccccc2)cc1` (configuration not stated), the z-score turned out to be -1.18.

The molecule `OCc1cn(-c2ccccc2)nc1-c1ccc(-c2nn(-c3ccccc3)cc2CO)cc1` returned a z-score of 0.428.

`Oc1c(Cl)cc(Cl)cc1C=Nc1ccccc1N1CCCC1` registered a z-score of 0.0524.

`COc1cc(C2NC(=O)NC(C)=C2C(=O)NCc2ccccc2)c(Cl)cc1O` (configuration not stated) registered a z-score of 0.0361.

In turn, `S=c1[nH]nc(-c2ccccn2)n1/N=C/c1cccs1` came in with a z-score of -0.126.

In turn, `O=C(Nc1nc(=S)ss1)c1c(F)cccc1F` returned a z-score of -0.588.

Regarding `CC1CCCCN1CCCn1c(=S)[nH]c2ccccc2c1=O` (configuration not stated), the z-score was 3.46 (active).

With `COC(=O)C1=C(C)NC(=O)/C1=C\c1ccco1`, the z-score was 8.73 (active).

In the case of `Cc1ccc(S(=O)(=O)NC(=NCC(=O)O)c2ccc(F)cc2)cc1`, the z-score is 0.317.

Take `COC(=O)NNC(=O)c1ccc(Cl)cc1Cl`: the z-score worked out at -0.27.

On to `Cc1cc(/C=C(/C#N)c2nc3ccccc3[nH]2)c(C)n1-c1cccc([N+](=O)[O-])c1`, for which the z-score turned out to be -0.533.

For the molecule `CN(C)CCCNC(=O)c1ccc(-c2nc(-c3ccc(Cl)cc3)cs2)cc1`, the z-score was 3.28 (active).

Take `CC1(C)Oc2nc3ccccc3n2/C1=C\C#N`: the z-score was -0.233.

On to `O=C(O)CCSc1nc2ccccc2n1CCOc1ccccc1`, for which the z-score was 0.105.

In turn, `CC(=O)C1=C(c2ccccc2)NC(=O)NC1c1ccccc1OCC#N` (configuration not stated) came in with a z-score of 1.96.

Take `CCCCNC(=O)CCCCCNS(=O)(=O)c1ccc(OC)cc1`: the z-score is 1.14.

Turning to `Cc1c(NC(=S)NC(NC(=O)CC(C)C)C(Cl)(Cl)Cl)c(=O)n(-c2ccccc2)n1C` (configuration not stated), the z-score came out at 2.53.

The molecule `O=[N+]([O-])c1cc(C(F)(F)F)ccc1N1CCN(S(=O)(=O)c2ccc3ccccc3c2)CC1` returned a z-score of -0.295.

Turning to `COc1ccc(N=C/C=C2\C=C(c3ccccc3)OC(C)(C)O2)cc1`, the z-score was -0.461.

Molecule `COc1ccc(NS(=O)(=O)c2cc(S(C)(=O)=O)ccc2C)cc1` yielded a z-score of -0.235.

As to `Cc1ccc(-n2c(Cc3cccn3C)nnc2SCC(=O)N2CCN(c3ccccc3)CC2)cc1`, the z-score came to -0.835.

In the case of `O=C(CSc1nc(CCC2CCCC2)nc2ccccc12)NCc1ccc2c(c1)OCO2`, the z-score is 8.15 (active).

Regarding `CC(C)C(C)(C#N)NC(=O)CSc1nnc(-c2ccncc2)n1Cc1ccccc1` (configuration not stated), the z-score came to 0.023.

The molecule `COC(=O)c1[nH]c2ccc(C)cc2c1NC(=O)CN1CCCC(C)(C)C1` came in with a z-score of -0.603.

For `Cc1nc(NC(=S)NC(=O)c2ccccc2)sc1C(=O)N(C)C`, the z-score is -0.185.

Regarding `CCOc1nc(S(=O)(=O)c2ccc(C)cc2)c(Cl)s1`, the z-score was determined as -0.802.

For the molecule `c1ccc2c(NC3CCCC3)nnc(NC3CCCC3)c2c1`, the z-score is 3.18 (active).

Molecule `COc1ccc(CCNC(=O)c2cc(-c3ccccc3)on2)cc1OC` displayed a z-score of 0.914.

`Cc1ccc(C(=O)N/C(=C\c2ccccc2)C(=O)OCc2ccccc2)cc1` registered a z-score of -0.52.

Molecule `CCn1c(=O)c(-c2ccccc2)c(O)c2ccccc21` registered a z-score of 1.28.

As for `CC(=O)/C(=N\Nc1cccc(Cl)c1)Sc1cccc2cccnc12`, the z-score is 0.635.

For `CS(=O)(=O)N(CC(=O)Nc1ccc(F)c(F)c1)c1cccc([N+](=O)[O-])c1`, the z-score was 0.348.

`COc1ccc(NC(=S)NCCc2ccc(Cl)cc2)c(OC)c1` showed a z-score of 0.319.

As for `CCOC(=O)C1=C(C)Nc2sc(C(=O)c3ccc(C)cc3)c(N)c2C1c1ccc(C(=O)OC)cc1` (configuration not stated), the z-score was -0.284.

Molecule `CC(=O)Nc1nnc(-c2ccc3c(c2)CCCC3)o1` displayed a z-score of 0.0154.

The molecule `O=C(CSc1nnc(CNC(=O)c2ccco2)o1)c1ccccc1` registered a z-score of 0.135.

Take `O=S(=O)(c1ccc(Oc2ccc(Cl)cc2)c(S(=O)(=O)N2CCCCC2)c1)N1CCCCC1`: the z-score was found to be -0.278.

Molecule `CC1CCCCN1CC(=O)NC(=O)NCc1ccccc1` (configuration not stated) returned a z-score of -0.261.

On to `O=C1CC(c2ccccc2)Sc2ccccc2N1` (configuration not stated), for which the z-score was -0.216.

Molecule `N=c1c2c(ncn1Cc1ccco1)Oc1c(ccc3ccccc13)C2c1ccccc1` (configuration not stated) registered a z-score of 0.538.

`COc1ccc(NC(=O)CSc2ccc(-c3ccccn3)nn2)cc1OC` returned a z-score of -0.397.

With `Cc1ccc2nsnc2c1S(=O)(=O)NC1CC1`, the z-score amounted to 0.516.

For `Cc1ccc2c(c1)nc(NCCO)n2C`, the z-score was determined as -0.14.

For the molecule `Cc1c(-n2c(=S)[nH]c3ccccc3c2=O)c(=O)n(-c2ccccc2)n1C`, the z-score was 0.153.

On to `Cc1ccc(NC(=O)N2CCC(C(N)=O)CC2)cc1`, for which the z-score was 0.0373.

Molecule `CCCCOc1ccc(Cc2c(Cl)nc(SC)nc2N2CCOCC2)cc1` came in with a z-score of 0.0392.

Consider `CC(=O)c1c(C)[nH]c(C(=O)CSc2nnc(-c3ccccc3)o2)c1C`, for which the z-score was -0.229.

With `O=C(NC(=S)NC1CCCCCC1)c1cncc(Br)c1`, the z-score was 6.87 (active).

For the molecule `O=C1C(Cl)=C(N2CCOCC2)C(=O)N1c1cccc(Cl)c1`, the z-score is 13.9 (active).

Molecule `Cc1ccc(/C=N/NC(=O)c2cccs2)s1` came in with a z-score of 1.3.

`CCCOC(=S)NC(=O)c1sc2ccccc2c1Cl`: the z-score was 12 (active).

Molecule `CNC(=S)N/N=C/c1ccc2c(c1)OCCO2` came in with a z-score of 0.205.

For `COc1ccc(C(=O)Nc2ccc(Cl)c(Cl)c2)c(OC)n1`, the z-score is -0.192.

Molecule `COc1ccc2[nH]c(C)c(CCN3C(=O)C4C5C=CC(C5)C4C3=O)c2c1` (configuration not stated) displayed a z-score of -0.454.

Molecule `COc1cc2c(cc1OC)C(C(=O)NCCN1CCOCC1)C1c3ccccc3CCN1C2=O` (configuration not stated) returned a z-score of -1.12.

As to `COC(=O)c1ccc(Cl)c(NC(=O)CN(c2ccc(OC)cc2)S(=O)(=O)c2ccccc2)c1`, the z-score is -0.285.
